# According to ChEMBL document CHEMBL3433997, “St. Jude Leishmania screening dataset” (2016):
# Key:
# Type in all cases: functional
# [1] = biological target: Solute carrier family 2, facilitated glucose transporter member 1 (Homo sapiens) (UniProt P11166); assay: ST_JUDE_LEISH: Cytotoxicity at 2uM final concentration against transgenic Leishmania Mexicana promastigotes LmGLUT1 that are glucose transport deficient and complemented with the human glucose transporter GLUT1. Activity is measured by DNA content using SYBR green in vitro
# [2] = biological target: Hexose transporter 1 (Plasmodium falciparum) (UniProt O97467); assay: ST_JUDE_LEISH: Cytotoxicity at 2uM final concentration against transgenic Leishmania Mexicana promastigotes LmPfHT that are glucose transport deficient and complemented with the Plasmodium falciparum hexose transporter. Activity is measured by DNA content using SYBR green in vitro
# [3] = biological target: Glucose transporter (Leishmania mexicana) (UniProt O61059); assay: ST_JUDE_LEISH: Cytotoxicity at 2uM final concentration against transgenic Leishmania Mexicana promastigotes LmGT2 that are glucose transport deficient and complemented with the L. Mexicana glucose transporter 2. Activity is measured by DNA content using SYBR green in vitro
# Solute carrier family 2, facilitated glucose transporter member 1 (Homo sapiens), sequence (P11166 whole entry): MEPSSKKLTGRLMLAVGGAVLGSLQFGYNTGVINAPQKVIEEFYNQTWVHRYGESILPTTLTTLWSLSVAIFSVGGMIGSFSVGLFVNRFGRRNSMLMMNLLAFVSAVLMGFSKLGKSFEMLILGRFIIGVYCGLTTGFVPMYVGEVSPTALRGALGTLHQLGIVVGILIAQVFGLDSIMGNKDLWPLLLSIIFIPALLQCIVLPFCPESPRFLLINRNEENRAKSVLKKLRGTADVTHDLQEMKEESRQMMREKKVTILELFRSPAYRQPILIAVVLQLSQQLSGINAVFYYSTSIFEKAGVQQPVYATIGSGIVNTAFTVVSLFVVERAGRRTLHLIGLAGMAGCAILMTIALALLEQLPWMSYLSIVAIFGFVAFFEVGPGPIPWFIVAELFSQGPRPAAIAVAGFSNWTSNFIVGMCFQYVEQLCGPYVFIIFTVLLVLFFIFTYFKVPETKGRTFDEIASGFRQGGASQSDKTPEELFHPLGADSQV
SMILES,inhibition [1] [%],inhibition [2] [%],inhibition [3] [%]
COc1cc2c(cc1S(=O)(=O)c1ccc(NC(=O)c3ccc4ccccc4c3)cc1)CCN(C)CC2,1.64,0.19,-0.44
CC(=O)Nc1ccc(CN2CCC(CNC(=O)c3cc(-c4cccc(C(F)(F)F)c4)cs3)C2)cc1 (stereo not drawn),-0.71,0.04,-5.57
Cc1cc(C)cc(CC(=O)N2CCC(n3c(C)nc4ccc(C)cc43)CC2)c1,2.35,1.45,1.51
Cc1cc(N2CCN(CC3CCN(C)CC3)CC2)nc(Nc2ccc(Br)cc2)n1,1.44,2.2,1.74
Cc1nc(O)c2c(ccc3ccc(CN(C)c4ccc(C(=O)N[C@@H](CCC(=O)O)C(=O)O)cc4)cc32)n1,-1.5,-0.69,-1.57
CN(C)CC(=O)Nc1ccc(Nc2nccc(NCC(O)c3ccccc3)n2)cc1 (stereo not drawn),1.63,2.79,0.21
CCC[C@@H]([C@@H](CC1CCCCC1)C(=O)N[C@H](C(=O)Nc1nccs1)[C@@H](C)OCc1ccccc1)N(O)C=O,6.17,3.62,2.53
Cc1noc(C)c1-c1ccc2c(Nc3ccccc3C(C)(C)C)c(C(=O)NCc3ccc(OC(C)C)cc3)cnc2c1,3.36,4.36,5.28
CN1CCN(Cc2nc(-c3ccc4c(Nc5ccc(Oc6ccccc6)cc5)ccnc4c3)cs2)CC1,2.66,2.64,1.74
COc1cccc(CCNCc2ccc(-c3cccc(CNC4CCCC4)c3)cc2)c1,7.38,5.19,3.02
COc1cccc(OC)c1CN1CCC(N(C)CCCCCCCCCN2CCC(OC(=O)Nc3ccccc3-c3ccccc3)CC2)CC1,113,108,111
NC1CCN(c2nc(NCCCc3ccc(O)cc3)nc(NCc3ccccc3-c3ccccc3)n2)CC1,0.77,0.01,1.09
CN(C)CCC1CCN(CCS(=O)(=O)c2cccc(Nc3ncc(-c4cccc(F)c4)cn3)c2)CC1,-2.08,0.49,9.03
O=S(=O)(c1c(Cl)cccc1Cl)N1CCCCC(c2ccc(C(F)(F)F)cc2)=N1,2.16,4.23,4.51
O=C(Nc1cccc(CN2CCCN(Cc3ccc(O)cc3)CC2)c1)c1cc2ccccc2o1,-0.45,2.02,1.62
O=C(Nc1ccc(Br)c(C(F)(F)F)c1)c1cccc([N+](=O)[O-])c1,3.35,2.2,-0.11
CCc1ccc(N2C(=O)C3C(Cc4ccc(OC(C)(C)C)cc4)NC4(C(=O)N(Cc5ccccc5)c5ccc(F)cc54)C3C2=O)cc1 (stereo not drawn),0.6,-0.02,-1.06
CC(C)C[C@H](NC(=O)c1cc2ccccc2s1)C(=O)N[C@H]1CCN(Cc2ccc(OC3CCN(C)C3)c(Cl)c2)C1 (stereo partly drawn),1.48,2.37,-0.19
CCS(=O)(=O)c1ccc(OC)c(Nc2nccc(-c3c(-c4cccc(NC(=O)c5c(F)cccc5F)c4)nn4ncccc34)n2)c1,6.13,3.41,2.02
O=[N+]([O-])c1cccc(CNCC2CCN(Cc3ccc(Cl)c(Cl)c3)CC2)c1,18.2,9.74,12.9
O=C(/C=C/c1ccc2ccccc2c1)NCCCCCN1CCC(c2c[nH]c3ccccc23)CC1,3.34,5.66,0.03
CS(=O)(=O)c1ccc2c(c1)CCN(CCC1CCC(NC(=O)c3cc4cccc(Br)c4[nH]3)CC1)CC2 (stereo not drawn),2.5,2.78,1.11
CCc1cc(OC)ccc1C1CCN(CCCCNC(=O)c2ccc(NC(=O)c3ccc(Cl)cc3)cc2)CC1,3.47,5.73,-1.82
Nc1ncc(-c2ccc3nccc(-c4ccncc4)c3c2)cc1S(=O)(=O)N1CCOCC1,5.11,3.05,1.27

SMILES,inhibition [1] [%],inhibition [2] [%],inhibition [3] [%]
CN1CCN(c2ncnc3ccc(NC(=O)Nc4ccc(Cl)c(Cl)c4)cc23)CC1,5,2.35,5.24
CC(C)Oc1ccc(C=CC(=O)Nc2noc3ccccc23)cc1,2.56,3.16,2.36
N=C(N)NC(=O)Nc1ccc(Cl)c(C(F)(F)F)c1,1.17,2.97,1.44
O=C(Nc1ccc(Br)cc1)N(CCN1CCOCC1)CC(O)COCc1ccc(F)cc1 (stereo not drawn),1.97,1,-8.93
O=C(Nc1ccc(OC2CCN(Cc3ccsc3)CC2)c(Cl)c1)c1cccs1,7.63,2.38,2.85
CC1Cc2ccccc2N1S(=O)(=O)c1cc(OCC(F)(F)F)ccc1OCC(F)(F)F (stereo not drawn),4.69,3.54,3.67
O=[N+]([O-])c1cccc(C=NNc2nc(=Nc3ccccc3)[nH]c(=Nc3ccccc3)[nH]2)c1,4.34,7.8,-0.18
CCc1cn2c3c(cc(C(=O)N[C@@H](Cc4cc(F)cc(F)c4)[C@H](O)CNC4CCCCC4)cc13)N(C)S(=O)(=O)CC2,0.79,0.2,-2.62
O=C(Nc1ccc(OC2CCN(Cc3ccsc3)C2)c(Cl)c1)c1ccco1 (stereo not drawn),0.28,1.35,0.21
COc1ccc(NC(=O)[C@H](CC(C)C)Nc2cc(C)nc(NCCOc3ccccc3)n2)cc1,1.07,2.71,-0.23
COc1ccc2ccccc2c1C=NN=c1cc(C)[nH]c2c(C)cccc12,1.52,1.8,3.6
Cc1cc(NC(=O)c2cc(S(=O)(=O)N3CCCCC3)ccc2C)no1,4.25,4.4,2.15
COc1ccc(CN2C(=S)N(Cc3ccccc3)C(=O)C2CC(=O)Nc2ccccc2)cc1OC (stereo not drawn),0.79,-0.87,-2.09
COc1ccc(NC(=O)Nc2ccc(-c3ccncc3)c(C(F)(F)F)c2)cc1N1CCN(C)CC1,13.1,12.6,9.27
CC(CN(C)C)C(=O)Nc1cccc(-c2ccc(-c3nc4cc(C(F)(F)F)ccc4[nH]3)cc2)c1 (stereo not drawn),11,9.17,4.86
O=C(Nc1ccc2c(c1)CCN2C1CCN(Cc2cccc3cc[nH]c23)C1)c1ccco1 (stereo not drawn),0.46,-0.85,1.83
COc1cc2c(cc1OC)C(c1ccc(Br)cc1)CN(C)CC2 (stereo not drawn),1.39,4.21,4.35
O=C(Nc1cccc(CN2CCN(Cc3cccc(O)c3)CC2)c1)c1ccc(Cl)c(Cl)c1,-1.71,-0.84,-1.62
O=C(NCCCN1CCC(N2CCCCC2)CC1)C1=Cc2cc(Br)ccc2OC1,1.4,2.63,0.26
C(=NN=c1cc(-c2ccccc2)[nH]c2ccccc12)c1cccnc1,15.1,11.7,6.62
CC(=Nc1ccc(Cl)c(Cl)c1)N(C)C,0.17,0.54,0.02
Cc1cc2nc(-c3cccc(C(=O)NC4CCN(Cc5ccccc5)CC4)c3)[nH]c2cc1C,1.16,1.99,1.84
[O-][s+]1nc(NCCCN(Cc2cccs2)c2ccccn2)c(NCc2ccccc2)n1 (stereo not drawn),-1.34,0.68,-1.82
CC1CN(c2cnn(Cc3ccc(NC(=O)Nc4ccc(-c5ccccc5)cc4)cc3)c(=O)c2Cl)CC(C)N1 (stereo not drawn),1.43,0.34,-1.78

SMILES,inhibition [1] [%],inhibition [2] [%],inhibition [3] [%]
O=[N+]([O-])c1cccc(/C=N/Nc2ccnc3ccc(C(F)(F)F)cc23)c1,4.51,2.45,0.3
Cc1ccc2c(OCCN3CCC(Cc4ccc5c(c4)NC(=O)CO5)CC3)cc(F)cc2n1,3.49,2.13,0.63
Nc1nc(N)c2c(ccc3nn(C4CCCC4)cc32)n1,10.1,9.8,5.28
CSC1=NC(=Nc2ccccc2C)C2(CCC(C(C)(C)C)CC2)N1c1ccccc1Cl (stereo not drawn),-1.03,-3.95,-2.88
CCCNC[C@@H](O)[C@H](Cc1ccccc1)NC(=O)c1cc(NCC)cc(N2CCCCS2(=O)=O)c1,1.97,2.32,2.85
Oc1ccc(CNCC2CCN(CC3CCCCC3)CC2)cc1,5.22,0.53,5.43
COc1cccc(C(=O)Nc2ccc(Nc3nc(C)cc(N4CCCCC4)n3)cc2)c1OC,1.99,2.75,0.19
Cc1ccc(O)c(C(=O)c2cc(C(=O)Nc3ccccc3C)c(=O)n(-c3ccccc3C)c2)c1,4.62,3.71,1.81
O=C(Nc1ccc2c(c1)CCN2C1CCN(Cc2ccc(F)cc2Cl)C1)c1ccco1 (stereo not drawn),1.66,0.61,2.25
COc1ccc(NC(=O)CSc2nc(-c3ccccc3Cl)ns2)cc1,1.15,-1.47,-2.13
COC1CCC(C(=O)Nc2ccc(-c3cccc(-c4nc5cccc(C)c5[nH]4)c3)cc2)CC1 (stereo not drawn),6.31,4.3,3.5
CC1(C)NC(N)=NC(=N)N1OCCCOc1cc(Cl)cc(Cl)c1,4.4,7.49,2.47
COc1ccc2nccc([C@@H](O)CN3CCC(NC(=O)Cc4cc5ccccc5s4)CC3)c2c1,8.41,6.59,1.96
CC(C)C(=O)NC(c1cccs1)c1cc(Cl)c2cccnc2c1O (stereo not drawn),1.65,1.13,-0.45
COc1ccccc1CCC(C)(C)NC(=O)CC(CCc1ccccc1)Nc1ccc(C#N)c2ccccc12 (stereo not drawn),-0.97,-0.79,-3.34
NC(=O)c1cccc(CNCc2ccc(-c3cccc(-c4nc5ccccc5[nH]4)c3)cc2)c1,5.8,5.87,5.4
C#CCNCc1ccc(-c2cccc(-c3nc4cccc(C)c4[nH]3)c2)cc1,6.77,4.1,3.18
COc1cccc(NC(=O)Nc2ccc(Nc3nc(C)cc(N4CCCC4)n3)cc2)c1,1.91,1.07,1.4
COc1cc2nc(NCCn3cccn3)nc(NCCc3ccccc3)c2cc1OC,7.22,3.02,6.96
COc1ccc(-c2ccc(NC(=O)c3ccc(Cl)cc3)cc2)cc1CN1CCCN(C)CC1,5.26,4.81,5.6
CS(=O)(=O)c1ccc(CNCc2cccc(-c3cccc(-c4nc5ccccc5[nH]4)c3)c2)cc1,2.3,0.28,-2.15
Cc1sc(N2CCN(C)CC2)nc1C(=O)Nc1ccc(F)cc1C(F)(F)F,4.38,2.2,3.75
CN(Cc1cccc(F)c1)C1CCN(c2cc(NC(=O)c3cccc(F)c3)ccn2)CC1,3.06,3.18,2.7
